Assay outcomes as filed in PubChem.
Methyltransferases: Primary Screen for Target Class Profiling of Small Molecule Inhibitors of Methyltransferases; purified enzyme, MTase-Glo SAH luminescence; active compounds read low; 25,000 compounds, 3.9% hits; calls only at 40 µM; AID 1745853, 2022; call rule not given here
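Each enzyme was reacted with SAM and its substrate, with compounds tested once at 40 uM; SAH formed was read by MTase-Glo luminescence.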
Active calls of the source: *; ! = a repeat was not active. Many of the other results were omitted from the sample, so hits are more common in it than they were. On the % scale 0 is the no-effect control and ±100 the full control effect.

Screening O=C(Cn1nc2c(cc1=O)CCCCC2)Nc1nnc(C2CCCO2)s1 (configuration not stated) returned Methyltransferases inactive.
For CSc1cccc(N2C(=O)c3cc(C(C)(C)C)nn3CC2(C)C(=O)NCCC(C)C)c1 (configuration not stated) the results were Methyltransferases inactive.
`C=C1C(=O)O[C@H]2[C@H]1[C@@H](OC(=O)/C(C)=C\C)C[C@]1(C)O[C@@H]1[C@H]1O[C@H]1C(=C)[C@H]2O` gave Methyltransferases inactive.
For COc1ccc(N2CCN(CCCNC(=O)CCc3nnc4n(CC(C)C)c(=O)c5ccccc5n34)CC2)cc1 the results were Methyltransferases inactive.
COc1cc2c(cc1O)CC[C@H]1[C@@H]2CC[C@]2(C)[C@H](O)CC[C@@H]12 was read as Methyltransferases active.
Screening Cc1ccc(-c2cc3n(n2)CCCN(C(=O)c2cc(CN4CCOCC4)on2)C3)o1 returned Methyltransferases inactive.
For O=C(Cn1nc2n(CCc3ccccc3)c(=O)c3ccccc3n2c1=O)c1ccccc1 the results were Methyltransferases inactive.
O=C(CCC(=O)n1ncc2ccc(Cl)cc21)N1CCN(c2ccccc2)CC1 was read as Methyltransferases inactive.
Screening Fc1cccc(-c2nnn3c2nc(NCCc2ccccc2)c2ccccc23)c1 returned Methyltransferases active.
For CCCn1c(=O)c2ccccc2n2c(=O)n(CC(=O)c3ccc(Br)cc3)nc12 the results were Methyltransferases inactive.
Screening CCOC(=O)c1cc2n(n1)CC(C)(C(=O)NCCC(C)C)N(c1cccc(C)c1C)C2=O (configuration not stated) returned Methyltransferases inactive.
`Cc1cnc(Nc2ccc(OCCN3CCCC3)cc2)nc1Nc1cccc(S(=O)(=O)NC(C)(C)C)c1` gave Methyltransferases active!.
CN(C)CCCN1c2ccccc2Sc2ccccc21 was read as Methyltransferases inactive.
`CC(=O)N1CCc2sc(C(=O)NC3CCN(Cc4ccccc4)CC3)cc2C1` gave Methyltransferases inactive.
c1ccc(-c2nnc([C@H]3CCN(C4CCC4)C3)o2)cc1 was read as Methyltransferases inactive.
For O=C(NCC1CC1)c1nc2c(o1)CCN(CCCc1ccccc1)CC2 the results were Methyltransferases inactive.
For COc1cc(OC)cc(N2C(=O)c3cc4ccccc4n3CC2(C)C(=O)NC2CCCC2)c1 (configuration not stated) the results were Methyltransferases inactive.
`CN1C(=O)c2cc(C(=O)NCCCN3CCCC3=O)nn2CC1(C)C(=O)NC1CCCCC1` (configuration not stated) gave Methyltransferases inactive.
`CCC(C)NC(=O)Cn1nc2n(Cc3ccc(C)cc3)c(=O)c3ccc(C(=O)NC(C)C)cc3n2c1=O` (configuration not stated) gave Methyltransferases inactive.
CCn1ncnc1C(C)NC(=O)Cn1nc(-c2ccccc2)n(CC)c1=O (configuration not stated) was read as Methyltransferases inactive.
C[C@](N)(Cc1ccc(O)cc1)C(=O)O was read as Methyltransferases inactive.
Screening Cc1ccc(Cl)cc1N1CCN(CCNC(=O)CCc2nnc3n(C)c(=O)c4ccccc4n23)CC1 returned Methyltransferases inactive.
`CN(C)C/C=C/C(=O)Nc1cccc(C(=O)Nc2cccc(Nc3ncc(Cl)c(-c4c[nH]c5ccccc45)n3)c2)c1` gave Methyltransferases active.
Screening CCOc1ccc(NC(=O)c2cc3n(n2)CC(C)(C(=O)NC2CCCC2)N(CC)C3=O)cc1 (configuration not stated) returned Methyltransferases inactive.
Screening CCCn1c(=O)c2ccc(Cl)cc2n2c(=O)n(CC(=O)N3CCN(c4ccccc4F)CC3)nc12 returned Methyltransferases inactive.
`CC1CCN(S(=O)(=O)c2ccc3c(ccn3CC(=O)NCCc3ccccc3Cl)c2)CC1` gave Methyltransferases inactive.
COc1ccc(CN2C(=O)c3cc4ccccc4n3CC2(C)C(=O)NCc2ccccc2)cc1OC (configuration not stated) was read as Methyltransferases active.
`CCOc1ccc(CN2C(=O)c3c(C(=O)OC)ncn3CC2(C)C(=O)NC2CCCC2)cc1` (configuration not stated) gave Methyltransferases inactive.
CC(C)CCn1c(=O)c2ccc(C(=O)NC3CCCCC3)cc2n2c(=O)n(Cc3ccc(F)cc3)nc12 was read as Methyltransferases inactive.
Screening COc1cc(-c2cc(-c3cccc(O)c3)cnc2N)cc(OC)c1OC returned Methyltransferases inactive.
Cc1cc(O[C@@H]2O[C@H](COC(=O)CC(=O)O)[C@@H](O)[C@H](O)[C@H]2O)c(C(C)C)cc1O was read as Methyltransferases inactive.
For COCCCNC(=O)c1ccc(Cn2c(=O)c3ccccc3n(Cc3ccc(C(C)C)cc3)c2=O)cc1 the results were Methyltransferases inactive.
COc1cccc([S+](=O)([O-])N2CCC3(C2)C(=NC2CCCCC2)NC(=O)N3c2cc(F)cc(F)c2)c1 (configuration not stated) was read as Methyltransferases inactive.
Screening CC(C)(O)C1CC=C(C(=O)OCC2OC(Oc3c(O)cc(C(=O)O)cc3O)C(O)C(O)C2O)CC1 (configuration not stated) returned Methyltransferases active.
For O=C(O)Cc1cn(C2OCC(O)C(O)C2O[C@@H]2O[C@H](CO)[C@@H](O)[C@H](O)[C@H]2O)c2ccccc12 (some centres not stated) the results were Methyltransferases inactive.
`CC1CCN(S(=O)(=O)c2ccc3c(ccn3CC(=O)NCC(C)c3ccccc3)c2)CC1` (configuration not stated) gave Methyltransferases inactive.
Screening C=C1C(=O)OC[C@@H]1C/C=C(\C)CC1CC(C)C(=O)O1 (some centres not stated) returned Methyltransferases active.
`C=C(C(=O)O)[C@@H]1CC[C@@]2(C)CC[C@H](O)[C@@]2(C(C)=O)C1` gave Methyltransferases active.
CCOc1ccc(CN2C(=O)c3cc4oc(C)cc4n3CC2(C)C(=O)NC2CCCCC2)cc1 (configuration not stated) was read as Methyltransferases inactive.
Screening Nc1ncnc2c1c(-c1cccc(OCc3ccccc3)c1)cn2C1CC(CN2CCC2)C1 (configuration not stated) returned Methyltransferases active.
Screening Cc1ccccc1Cn1nc2n(Cc3ccccc3)c(=O)c3ccccc3n2c1=O returned Methyltransferases inactive.
Screening COC(=O)c1ncn2c1C(=O)N(c1cccc(C)c1C)C(C)(C(=O)NCCCOC(C)C)C2 (configuration not stated) returned Methyltransferases inactive.
CC(C)c1cc2c(N3CCN(C4=NCC(C)(C)S4)CC3)ncnc2s1 was read as Methyltransferases active.
